# Experimental data: ChEMBL document CHEMBL5606458, “ASAP - ZIKV NS2B-NS3 protease fluorescence single point” (2024)
# The whole screen tested about 2,700 compounds, of which about 160 (5.9%) showed an effect of 50% or more. For the sample, strong results were picked, then their nearest neighbours and some compounds at random.
# Molecular target: Nonstructural protein 3 (Zika virus) (UniProt A0A024AXB9)
# [1] = PRVABC59, Concentration 15.0 uM, Number of replicates 1.0
# [2] = PRVABC59, Concentration 50.0 uM, Number of replicates 1.0
# Nonstructural protein 3 (Zika virus), sequence (A0A024AXB9 as listed by the source): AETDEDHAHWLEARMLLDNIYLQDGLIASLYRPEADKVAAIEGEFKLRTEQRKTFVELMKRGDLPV
smiles,measurement,setting,value
Cc1cc(CO)c2cccc(CC(=O)N(c3ncccn3)S(=O)(=O)c3ccc(N)cc3)c2n1,inhibition,"PRVABC59, Concentration 49.95 uM, Number of replicates 2.0, Standard deviation 0.08143445481880901 %",93.4%
same,inhibition,"PRVABC59, Concentration 99.9 uM, Number of replicates 2.0, Standard deviation 0.09670172922339526 %",93.5%
Cc1cc(CO)c2cccc(Cc3cccc(C(=O)N(c4ncccn4)S(=O)(=O)c4ccc(N)cc4)c3)c2n1,inhibition,"PRVABC59, Concentration 49.95 uM, Number of replicates 2.0, Standard deviation 0.9333358068338657 %",1.86%
same,inhibition,"PRVABC59, Concentration 99.9 uM, Number of replicates 2.0, Standard deviation 0.5295896500552713 %",17.8%
Cc1cc(CO)c2cccc(Cc3ccccc3C(=O)N(c3ncccn3)S(=O)(=O)c3ccc(N)cc3)c2n1,inhibition,"PRVABC59, Concentration 49.95 uM, Number of replicates 2.0, Standard deviation 0.5295893128804832 %",2.68%
same,inhibition,"PRVABC59, Concentration 99.9 uM, Number of replicates 2.0, Standard deviation 0.15206043463069627 %",8.61%
c1ccn2c(CNCC3CCOCC3)nnc2c1,inhibition,"PRVABC59, Concentration 49.5 uM, Number of replicates 2.0, Standard deviation 1.8796463523944162 %",-1.69%
same,inhibition,"PRVABC59, Concentration 99.01 uM, Number of replicates 2.0, Standard deviation 2.0631141970669455 %",-2.09%
same,inhibition,"PRVABC59, Concentration 198.0 uM, Number of replicates 2.0, Standard deviation 1.9030296768293513 %",-4.01%
Cc1cc(Br)ccc1CNC(=O)c1cc(Cl)ccc1NS(=O)(=O)c1ccc(Oc2ccccc2Cl)cc1,inhibition,[1],27.2%
O=C(NCc1nc(-c2ccccn2)no1)c1cc(Cl)ccc1NS(=O)(=O)c1ccc(Oc2ccccc2Cl)cc1,inhibition,[1],54%
O=C(Nc1ccc(SC(F)(F)F)cc1)c1cc(Cl)ccc1NS(=O)(=O)c1ccc(Oc2ccccc2Cl)cc1,inhibition,[1],45.3%
O=C(Nc1ccc(OC(F)F)cc1)c1cc(Cl)ccc1NS(=O)(=O)c1ccc(Oc2ccccc2Cl)cc1,inhibition,[1],57.7%
COc1cc(NC(=O)c2cc(Cl)ccc2NS(=O)(=O)c2ccc(Oc3ccccc3Cl)cc2)c(Cl)cc1Cl,inhibition,[1],35%
O=C(Nc1ccccc1Cc1ccccc1)c1cc(Cl)ccc1NS(=O)(=O)c1ccc(Oc2ccccc2Cl)cc1,inhibition,[1],55.2%
O=C(Nc1ccc(C(F)(F)F)cc1)c1cc(Cl)ccc1NS(=O)(=O)c1ccc(Oc2ccccc2Cl)cc1,inhibition,[1],26.8%
COc1c(Cl)cccc1NC(=O)c1cc(Cl)ccc1NS(=O)(=O)c1ccc(Oc2ccccc2Cl)cc1,inhibition,[1],38.1%
O=C(NCc1ccc(-c2ccccn2)cc1)c1cc(Cl)ccc1NS(=O)(=O)c1ccc(Oc2ccccc2Cl)cc1,inhibition,[1],31.7%
CNC(=O)c1ccccc1NC(=O)c1cc(Cl)ccc1NS(=O)(=O)c1ccc(Oc2ccccc2Cl)cc1,inhibition,[1],12.1%
COc1ccc(NC(C)=O)cc1NC(=O)c1cc(Cl)ccc1NS(=O)(=O)c1ccc(Oc2ccccc2Cl)cc1,inhibition,[1],55%
O=C(NCCc1nc(-c2ccc(Cl)cc2)no1)c1cc(Cl)ccc1NS(=O)(=O)c1ccc(Oc2ccccc2Cl)cc1,inhibition,[1],20.2%
O=C(Nc1ccccc1Sc1ccccc1)c1cc(Cl)ccc1NS(=O)(=O)c1ccc(Oc2ccccc2Cl)cc1,inhibition,[1],25.8%
CN1C(=O)c2ccc(NC(=O)C3CCN(c4ccc(C=O)cc4)CC3)cc2C1=O,inhibition,[2],28.5%
c1ccc2[nH]c(CC3CCN(c4ncnc5[nH]ccc45)CC3)nc2c1,inhibition,"PRVABC59, Concentration 49.5 uM, Number of replicates 2.0, Standard deviation 0.8729323765409018 %",-3.7%
same,inhibition,"PRVABC59, Concentration 99.01 uM, Number of replicates 2.0, Standard deviation 2.6991147561762485 %",1.52%
same,inhibition,"PRVABC59, Concentration 198.0 uM, Number of replicates 2.0, Standard deviation 4.214592802372255 %",7.18%
CC(CNC(=O)c1cc(Cl)ccc1NS(=O)(=O)c1ccc(Oc2ccccc2Cl)cc1)(c1ccccc1)c1ccccc1,inhibition,[1],31.7%
COc1cccc(CCNC(=O)c2cc(Cl)ccc2NS(=O)(=O)c2ccc(Oc3ccccc3Cl)cc2)c1,inhibition,[1],27.6%
O=C(c1cc(Cl)ccc1NS(=O)(=O)c1ccc(Oc2ccccc2Cl)cc1)N1CCN(c2ccccc2O)CC1,inhibition,[1],-1.02%
C[C@@H](c1ccccc1)N(Cc1ccncc1)C(=O)C1CCN(c2ccc(C=O)cc2)CC1,inhibition,[2],21.5%
O=C(Nc1ccc(N2CCOCC2=O)cc1)c1cc(Cl)ccc1NS(=O)(=O)c1ccc(Oc2ccccc2Cl)cc1,inhibition,[1],48.5%
O=C(c1cc(Cl)ccc1NS(=O)(=O)c1ccc(Oc2ccccc2Cl)cc1)N1CCN(CCc2ccccc2)CC1,inhibition,[1],53.5%
C[C@H](NC(=O)c1cc(Cl)ccc1NS(=O)(=O)c1ccc(Oc2ccccc2Cl)cc1)c1ccc(N2CCOCC2)cc1,inhibition,[1],18.7%
Cc1cc(I)ccc1NC(=O)c1cc(Cl)ccc1NS(=O)(=O)c1ccc(Oc2ccccc2Cl)cc1,inhibition,[1],20.7%
O=C(Nc1ccc2scnc2c1)c1cc(Cl)ccc1NS(=O)(=O)c1ccc(Oc2ccccc2Cl)cc1,inhibition,[1],71.2%
O=C(Nc1ccc(Cl)c(Cl)c1)c1cc(Cl)ccc1NS(=O)(=O)c1ccc(Oc2ccccc2Cl)cc1,inhibition,[1],37.7%
O=C(Nc1cc(Cl)c(F)cc1F)c1cc(Cl)ccc1NS(=O)(=O)c1ccc(Oc2ccccc2Cl)cc1,inhibition,[1],26.5%
O=C(Nc1ccc(I)cc1F)c1cc(Cl)ccc1NS(=O)(=O)c1ccc(Oc2ccccc2Cl)cc1,inhibition,[1],67.5%
O=C(c1cc(Cl)ccc1NS(=O)(=O)c1ccc(Oc2ccccc2Cl)cc1)N1CCCN(CCCc2ccccc2)CC1,inhibition,[1],11.4%
O=C(Nc1cccc(N2CCOCC2)c1)c1cc(Cl)ccc1NS(=O)(=O)c1ccc(Oc2ccccc2Cl)cc1,inhibition,[1],66.3%
O=C(Nc1ccc(Br)nc1)c1cc(Cl)ccc1NS(=O)(=O)c1ccc(Oc2ccccc2Cl)cc1,inhibition,[1],35.2%
O=C(c1cc(Cl)ccc1NS(=O)(=O)c1ccc(Oc2ccccc2Cl)cc1)N1CCN(CCc2ccncc2)CC1,inhibition,[1],6.55%
O=C(c1cc(Cl)ccc1NS(=O)(=O)c1ccc(Oc2ccccc2Cl)cc1)N1CCC(N2CCCC2=O)CC1,inhibition,[1],-2.59%
Cn1ccc(CN2CC[C@H](c3c[nH]c4ccccc34)C2)cc1=O,inhibition,"PRVABC59, Concentration 49.5 uM, Number of replicates 2.0, Standard deviation 0.9869168424646743 %",2.74%
same,inhibition,"PRVABC59, Concentration 99.01 uM, Number of replicates 2.0, Standard deviation 1.3893738957347146 %",5.37%
same,inhibition,"PRVABC59, Concentration 198.0 uM, Number of replicates 2.0, Standard deviation 1.456023236095902 %",9.72%
O=C(c1cc(Cl)ccc1NS(=O)(=O)c1ccc(Oc2ccccc2Cl)cc1)N1CCN(Cc2cc(F)ccc2F)CC1,inhibition,[1],17.7%
COc1cc(CNC(=O)c2cc(Cl)ccc2NS(=O)(=O)c2ccc(Oc3ccccc3Cl)cc2)cc(OC)c1OC,inhibition,[1],19.3%
O=Cc1ccc(N2CCC(C(=O)Nc3cccc(Br)c3)CC2)cc1,inhibition,[2],23.9%
O=C(Nc1ccccc1Oc1ccccc1)c1cc(Cl)ccc1NS(=O)(=O)c1ccc(Oc2ccccc2Cl)cc1,inhibition,[1],54.2%
O=C(Nc1cc(Cl)c(F)c(Cl)c1)c1cc(Cl)ccc1NS(=O)(=O)c1ccc(Oc2ccccc2Cl)cc1,inhibition,[1],24.3%
O=C(Nc1ccc(-c2ccccn2)cc1)c1cc(Cl)ccc1NS(=O)(=O)c1ccc(Oc2ccccc2Cl)cc1,inhibition,[1],58.7%
O=C(Nc1ccc(-c2ccccc2)cc1)c1cc(Cl)ccc1NS(=O)(=O)c1ccc(Oc2ccccc2Cl)cc1,inhibition,[1],26.5%
O=C(Nc1cc(F)c(Br)c(F)c1)c1cc(Cl)ccc1NS(=O)(=O)c1ccc(Oc2ccccc2Cl)cc1,inhibition,[1],23.4%
O=C(Nc1ccccc1I)c1cc(Cl)ccc1NS(=O)(=O)c1ccc(Oc2ccccc2Cl)cc1,inhibition,[1],26.7%
O=C(NCc1ccc(-c2cccs2)cc1)c1cc(Cl)ccc1NS(=O)(=O)c1ccc(Oc2ccccc2Cl)cc1,inhibition,[1],28.5%
O=C(Nc1cccnc1Br)c1cc(Cl)ccc1NS(=O)(=O)c1ccc(Oc2ccccc2Cl)cc1,inhibition,[1],23%
O=C(NCc1noc(-c2cccs2)n1)c1cc(Cl)ccc1NS(=O)(=O)c1ccc(Oc2ccccc2Cl)cc1,inhibition,[1],51.9%
O=C(NCc1noc(-c2ccco2)n1)c1cc(Cl)ccc1NS(=O)(=O)c1ccc(Oc2ccccc2Cl)cc1,inhibition,[1],48.1%
O=C(Nc1ccccc1-c1ccccc1)c1cc(Cl)ccc1NS(=O)(=O)c1ccc(Oc2ccccc2Cl)cc1,inhibition,[1],36.2%
O=C(Nc1cc(Cl)c(O)c(Cl)c1)c1cc(Cl)ccc1NS(=O)(=O)c1ccc(Oc2ccccc2Cl)cc1,inhibition,[1],84.9%
